For nine compounds, inhibition results are on record in ChEMBL document CHEMBL1961873, “Compounds: GSK PKIS; Assays: Nanosyn kinase panel” (2012).

Values joined by “and” are separate entries in the source; they are usually repeats but may differ in a detail not shown here. Equal values may be shown once.

Assay [1] has as its target RAC-alpha serine/threonine-protein kinase (Homo sapiens) (UniProt P31749). As to conditions: at 0.1 µM.
Assay [2] has the same target. Conditions: at 1 µM.
Assay [3] concerns the target RAC-beta serine/threonine-protein kinase (Homo sapiens) (UniProt P31751). Conditions: at 0.1 µM.
Assay [4] shares this target. As to conditions: at 1 µM.
Assay [5] concerns the target RAC-gamma serine/threonine-protein kinase (Homo sapiens) (UniProt Q9Y243). As to conditions: at 0.1 µM.
The target is the same in assay [6]. Conditions: at 1 µM.
Assay [7] addresses G protein-coupled receptor kinase 6 (Homo sapiens) (UniProt P43250). As to conditions: at 0.1 µM.
Assay [8] shares this target. As to conditions: at 1 µM.
In assay [9] the target is T1, Rhodopsin kinase GRK7 (Homo sapiens) (UniProt Q8WTQ7).
T1 sequence (whole entry): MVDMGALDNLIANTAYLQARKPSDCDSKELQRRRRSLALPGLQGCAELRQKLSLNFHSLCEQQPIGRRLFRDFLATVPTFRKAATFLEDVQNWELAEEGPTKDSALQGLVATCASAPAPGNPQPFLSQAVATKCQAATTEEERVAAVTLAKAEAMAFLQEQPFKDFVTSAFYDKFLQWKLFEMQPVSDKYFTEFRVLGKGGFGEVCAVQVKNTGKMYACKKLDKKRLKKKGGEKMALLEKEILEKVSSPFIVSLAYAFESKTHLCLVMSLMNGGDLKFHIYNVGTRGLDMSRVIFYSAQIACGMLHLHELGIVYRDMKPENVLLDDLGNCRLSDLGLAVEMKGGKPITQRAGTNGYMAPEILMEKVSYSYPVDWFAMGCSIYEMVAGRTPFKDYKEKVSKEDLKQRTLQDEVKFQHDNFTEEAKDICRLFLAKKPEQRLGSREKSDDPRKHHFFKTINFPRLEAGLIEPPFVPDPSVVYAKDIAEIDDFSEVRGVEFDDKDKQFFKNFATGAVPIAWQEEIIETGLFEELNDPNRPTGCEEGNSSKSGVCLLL
As to conditions: at 0.1 µM.

Assay [10] has as its target T1, Rhodopsin kinase GRK7 (Homo sapiens). As to conditions: at 1 µM.
The target of assay [11] is Serine/threonine-protein kinase MRCK alpha (Homo sapiens) (UniProt Q5VT25). Conditions: at 0.1 µM.
For assay [12] the target is unchanged. As to conditions: at 1 µM.
The target in assay [13] is Serine/threonine-protein kinase MRCK beta (Homo sapiens) (UniProt Q9Y5S2). As to conditions: at 0.1 µM.
For assay [14] the target is unchanged. As to conditions: at 1 µM.
Assay [15] addresses Ribosomal protein S6 kinase alpha-5 (Homo sapiens) (UniProt O75582). Conditions: at 0.1 µM.
Assay [16] shares this target. Conditions: at 1 µM.
Assay [17] concerns the target Ribosomal protein S6 kinase alpha-4 (Homo sapiens) (UniProt O75676). As to conditions: at 0.1 µM.
For assay [18] the target is unchanged. As to conditions: at 1 µM.
Assay [19] deals with Ribosomal protein S6 kinase beta-1 (Homo sapiens) (UniProt P23443). Conditions: at 0.1 µM.
Assay [20] has the same target. Conditions: at 1 µM.

Sequence of RAC-beta serine/threonine-protein kinase (Homo sapiens) (P31751 whole entry): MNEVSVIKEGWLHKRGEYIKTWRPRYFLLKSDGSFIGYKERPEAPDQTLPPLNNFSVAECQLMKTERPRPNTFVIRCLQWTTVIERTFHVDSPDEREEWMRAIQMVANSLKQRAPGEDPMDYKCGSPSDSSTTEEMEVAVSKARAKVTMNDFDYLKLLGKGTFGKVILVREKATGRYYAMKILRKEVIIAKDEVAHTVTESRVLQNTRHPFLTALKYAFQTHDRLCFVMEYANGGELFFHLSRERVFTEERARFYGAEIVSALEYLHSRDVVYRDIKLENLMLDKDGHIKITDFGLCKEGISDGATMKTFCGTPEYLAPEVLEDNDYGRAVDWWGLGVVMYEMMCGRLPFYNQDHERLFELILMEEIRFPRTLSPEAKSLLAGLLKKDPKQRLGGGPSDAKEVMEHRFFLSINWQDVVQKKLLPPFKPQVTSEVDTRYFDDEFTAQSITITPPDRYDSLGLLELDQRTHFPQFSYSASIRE
Sequence of Serine/threonine-protein kinase MRCK alpha (Homo sapiens) (Q5VT25 whole entry): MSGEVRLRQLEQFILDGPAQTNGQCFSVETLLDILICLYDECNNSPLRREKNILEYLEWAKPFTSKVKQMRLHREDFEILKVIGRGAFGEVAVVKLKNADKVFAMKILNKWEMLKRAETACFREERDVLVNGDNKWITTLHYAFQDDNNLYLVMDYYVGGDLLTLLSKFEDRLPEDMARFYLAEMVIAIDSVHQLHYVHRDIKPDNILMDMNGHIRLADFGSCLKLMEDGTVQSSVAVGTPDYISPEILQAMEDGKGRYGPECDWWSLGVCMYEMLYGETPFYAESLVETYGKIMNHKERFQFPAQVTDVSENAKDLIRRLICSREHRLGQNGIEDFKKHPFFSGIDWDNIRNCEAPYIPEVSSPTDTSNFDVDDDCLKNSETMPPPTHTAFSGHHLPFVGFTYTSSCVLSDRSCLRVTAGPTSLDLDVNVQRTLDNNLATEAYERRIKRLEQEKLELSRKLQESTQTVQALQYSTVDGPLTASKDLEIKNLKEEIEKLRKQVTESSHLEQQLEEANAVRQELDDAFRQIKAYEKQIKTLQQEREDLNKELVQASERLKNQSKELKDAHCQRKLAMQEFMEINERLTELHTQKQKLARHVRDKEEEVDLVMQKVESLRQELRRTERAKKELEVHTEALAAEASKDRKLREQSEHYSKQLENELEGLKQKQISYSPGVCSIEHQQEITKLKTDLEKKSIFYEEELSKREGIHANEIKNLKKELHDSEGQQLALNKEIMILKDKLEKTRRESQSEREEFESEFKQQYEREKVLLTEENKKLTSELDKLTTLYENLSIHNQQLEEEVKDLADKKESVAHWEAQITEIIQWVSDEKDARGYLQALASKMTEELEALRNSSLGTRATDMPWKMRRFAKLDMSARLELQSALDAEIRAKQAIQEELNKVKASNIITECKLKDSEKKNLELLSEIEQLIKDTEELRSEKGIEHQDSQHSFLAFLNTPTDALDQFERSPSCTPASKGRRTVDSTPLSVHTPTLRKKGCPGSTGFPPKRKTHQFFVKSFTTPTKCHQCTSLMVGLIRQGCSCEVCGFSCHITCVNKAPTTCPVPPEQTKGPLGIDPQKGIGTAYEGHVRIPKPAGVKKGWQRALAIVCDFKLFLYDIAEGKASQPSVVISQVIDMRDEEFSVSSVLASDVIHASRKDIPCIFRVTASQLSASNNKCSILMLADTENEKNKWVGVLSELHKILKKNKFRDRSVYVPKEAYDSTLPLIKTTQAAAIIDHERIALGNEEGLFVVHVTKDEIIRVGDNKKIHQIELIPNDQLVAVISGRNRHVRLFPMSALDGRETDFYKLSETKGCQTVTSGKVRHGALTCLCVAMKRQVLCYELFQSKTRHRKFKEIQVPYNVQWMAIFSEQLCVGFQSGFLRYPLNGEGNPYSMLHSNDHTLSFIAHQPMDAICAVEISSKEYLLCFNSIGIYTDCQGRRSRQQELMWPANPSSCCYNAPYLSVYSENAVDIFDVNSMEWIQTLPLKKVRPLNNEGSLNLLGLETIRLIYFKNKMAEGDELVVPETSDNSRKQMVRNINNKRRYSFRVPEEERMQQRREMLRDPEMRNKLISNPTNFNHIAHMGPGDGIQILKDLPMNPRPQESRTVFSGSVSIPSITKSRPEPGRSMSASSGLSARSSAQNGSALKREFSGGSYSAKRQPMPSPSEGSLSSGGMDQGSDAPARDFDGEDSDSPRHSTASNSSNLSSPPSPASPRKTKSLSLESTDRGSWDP
Sequence of Ribosomal protein S6 kinase beta-1 (Homo sapiens) (P23443 whole entry, looked up): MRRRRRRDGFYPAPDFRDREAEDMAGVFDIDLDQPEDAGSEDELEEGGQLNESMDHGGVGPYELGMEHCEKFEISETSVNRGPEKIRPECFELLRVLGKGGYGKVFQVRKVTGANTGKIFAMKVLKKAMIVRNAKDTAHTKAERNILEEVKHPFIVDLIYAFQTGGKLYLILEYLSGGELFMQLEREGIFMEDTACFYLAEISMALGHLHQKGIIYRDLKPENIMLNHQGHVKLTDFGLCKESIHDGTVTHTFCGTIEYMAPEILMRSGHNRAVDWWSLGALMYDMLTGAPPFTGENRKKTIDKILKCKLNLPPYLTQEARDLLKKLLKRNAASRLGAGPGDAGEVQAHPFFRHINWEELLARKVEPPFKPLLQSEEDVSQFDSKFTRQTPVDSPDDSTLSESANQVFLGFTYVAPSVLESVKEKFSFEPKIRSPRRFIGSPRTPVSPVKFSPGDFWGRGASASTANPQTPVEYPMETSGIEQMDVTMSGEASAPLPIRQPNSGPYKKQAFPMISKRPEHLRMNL
Sequence of RAC-alpha serine/threonine-protein kinase (Homo sapiens) (P31749 whole entry): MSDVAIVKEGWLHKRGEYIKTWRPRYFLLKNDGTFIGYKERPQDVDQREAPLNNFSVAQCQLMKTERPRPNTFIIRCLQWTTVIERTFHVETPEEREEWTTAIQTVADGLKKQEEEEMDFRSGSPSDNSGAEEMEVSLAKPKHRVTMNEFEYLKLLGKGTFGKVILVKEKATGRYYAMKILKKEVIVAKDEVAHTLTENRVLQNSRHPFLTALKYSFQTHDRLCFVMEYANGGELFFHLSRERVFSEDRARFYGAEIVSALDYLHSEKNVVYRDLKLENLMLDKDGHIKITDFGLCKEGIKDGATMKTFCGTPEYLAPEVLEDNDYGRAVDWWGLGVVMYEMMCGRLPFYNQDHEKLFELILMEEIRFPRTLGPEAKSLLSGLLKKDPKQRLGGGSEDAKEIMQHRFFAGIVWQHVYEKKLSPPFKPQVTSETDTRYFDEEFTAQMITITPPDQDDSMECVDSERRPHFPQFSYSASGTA
Sequence of RAC-gamma serine/threonine-protein kinase (Homo sapiens) (Q9Y243 whole entry): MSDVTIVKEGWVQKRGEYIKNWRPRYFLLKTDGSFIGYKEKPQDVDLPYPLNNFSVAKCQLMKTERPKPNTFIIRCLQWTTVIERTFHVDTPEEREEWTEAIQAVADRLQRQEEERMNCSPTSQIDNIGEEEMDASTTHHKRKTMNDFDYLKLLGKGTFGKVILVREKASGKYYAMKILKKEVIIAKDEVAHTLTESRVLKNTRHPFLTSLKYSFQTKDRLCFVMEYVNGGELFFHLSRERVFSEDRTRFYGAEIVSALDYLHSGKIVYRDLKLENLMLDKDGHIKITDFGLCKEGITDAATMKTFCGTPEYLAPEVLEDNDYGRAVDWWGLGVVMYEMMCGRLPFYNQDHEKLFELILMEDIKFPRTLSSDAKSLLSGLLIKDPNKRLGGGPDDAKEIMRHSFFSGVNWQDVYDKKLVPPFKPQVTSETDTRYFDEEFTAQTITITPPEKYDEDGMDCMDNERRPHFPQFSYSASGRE
Sequence of Ribosomal protein S6 kinase alpha-5 (Homo sapiens) (O75582 whole entry, looked up): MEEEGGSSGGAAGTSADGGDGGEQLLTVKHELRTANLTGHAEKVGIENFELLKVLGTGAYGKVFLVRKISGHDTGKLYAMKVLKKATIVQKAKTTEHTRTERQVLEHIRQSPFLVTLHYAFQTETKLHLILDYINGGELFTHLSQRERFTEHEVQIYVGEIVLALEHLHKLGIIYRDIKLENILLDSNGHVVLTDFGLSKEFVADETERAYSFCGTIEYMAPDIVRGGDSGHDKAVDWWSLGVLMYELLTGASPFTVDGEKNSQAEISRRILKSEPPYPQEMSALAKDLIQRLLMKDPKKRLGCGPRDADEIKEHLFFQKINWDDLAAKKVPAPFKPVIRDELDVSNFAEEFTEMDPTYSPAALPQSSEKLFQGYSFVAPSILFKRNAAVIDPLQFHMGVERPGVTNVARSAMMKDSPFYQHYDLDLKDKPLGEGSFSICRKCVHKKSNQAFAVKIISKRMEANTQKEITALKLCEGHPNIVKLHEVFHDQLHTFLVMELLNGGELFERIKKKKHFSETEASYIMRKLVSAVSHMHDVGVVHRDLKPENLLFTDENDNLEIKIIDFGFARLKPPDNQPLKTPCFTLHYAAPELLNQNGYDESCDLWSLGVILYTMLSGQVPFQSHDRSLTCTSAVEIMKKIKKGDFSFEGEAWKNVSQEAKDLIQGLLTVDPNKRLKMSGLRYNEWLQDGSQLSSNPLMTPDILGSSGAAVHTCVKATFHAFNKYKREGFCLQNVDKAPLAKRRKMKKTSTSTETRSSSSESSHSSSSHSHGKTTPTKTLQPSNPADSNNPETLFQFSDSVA
Sequence of G protein-coupled receptor kinase 6 (Homo sapiens) (P43250 whole entry, looked up): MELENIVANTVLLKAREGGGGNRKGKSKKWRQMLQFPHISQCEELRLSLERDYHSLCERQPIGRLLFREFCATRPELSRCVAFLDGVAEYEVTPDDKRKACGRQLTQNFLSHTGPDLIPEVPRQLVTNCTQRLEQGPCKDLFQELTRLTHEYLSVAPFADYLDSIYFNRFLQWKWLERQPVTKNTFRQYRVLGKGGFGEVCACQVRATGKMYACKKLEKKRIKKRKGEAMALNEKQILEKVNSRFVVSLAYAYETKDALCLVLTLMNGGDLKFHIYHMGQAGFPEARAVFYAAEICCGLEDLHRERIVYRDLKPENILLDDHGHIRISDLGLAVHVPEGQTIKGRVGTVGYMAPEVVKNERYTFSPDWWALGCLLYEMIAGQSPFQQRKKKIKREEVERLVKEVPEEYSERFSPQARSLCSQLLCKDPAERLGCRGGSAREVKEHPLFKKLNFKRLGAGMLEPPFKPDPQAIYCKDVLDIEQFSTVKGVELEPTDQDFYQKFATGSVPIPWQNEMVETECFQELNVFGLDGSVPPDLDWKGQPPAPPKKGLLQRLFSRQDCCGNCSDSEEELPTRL

Consider `CN(c1ccc(NC(=O)NCCN2CCOCC2)cc1)c1ccnc(Nc2ccc(CS(C)(=O)=O)cc2)n1`, for which the inhibition in [1] was 0.71%; in assay [2], -0.42%; in [3], 0.78%; in [4], 0.37%; in assay [5], 0.73%; in assay [6] it was 0.19%. In addition, the inhibition in [7] is 4.41%; in [8], 7.67%; in assay [9], 3.45%; in [10], 5.28%; in [11] it was -0.04%; in [12] it was 2.59%. The inhibition in assay [13] turned out to be 0.01%; in assay [14], 0.6%; in [15], 3.04%; in assay [16], 3.65%; in assay [17] it was 2.62%; in [18] it was 3.19%. For the same compound, the figures for the inhibition in assay [19] and in assay [20] were 1.53% and 1.23%, respectively.

With `COc1cc(Nc2ncc(-c3ccccc3)o2)cc(OC)c1`, the inhibition in [1] stood at 1.36%; in assay [2], 1.33%; in [3], 1.9%; in assay [4], 2.08%; in assay [5], 0.79%; in assay [6], 3.26%. Also, the inhibition was 0.04% in assay [7]; -0.63% in assay [8]; 19.2% in [9]; 18.7% in [10]; -6.08% in assay [11]; -1.27% in assay [12]. Moreover, the inhibition in assay [13] was -0.81%; in [14] it was 0.65%; in [15], 2.3%; in assay [16] it was -0.44%; in [17] it was 2.85%; in assay [18], 2.84%. For the same compound, the inhibition in assay [19] turned out to be 2.08%; in [20], 3.04%.

Take `CN1CCN(Cc2ccc(-c3cc4ncnc(Nc5ccc(OCc6cccc(F)c6)c(Cl)c5)c4s3)o2)CC1`: the inhibition in assay [1] was 2.3% and 0.84%; in [2], 0.33% and 0.82%; in [3], 1.77% and 3.25%; in assay [4] it was 4.18% and 1.52%; in assay [5], 0.53% and 1.8%; in [6] it was 4.32% and 3.89%. Besides, the inhibition in [7] is -0.68% and 8.35%; in assay [8], -0.78% and 9.33%; in assay [9], 9.19% and 5.43%; in assay [10], 0.67% and 9.84%; in assay [11], -1.39% and -0.36%; in [12], -3.23% and 2%. The inhibition was -0.68% and -0.01% in assay [13]; -1.28% and -0.15% in assay [14]; 7.37% and 3.64% in assay [15]; 6.3% and 5.71% in assay [16]; 1.66% and 2.85% in assay [17]; 1.25% and 4.7% in [18]. Moreover, the inhibition in [19] was 0.39% and 0.55%; in assay [20], 1.79% and 5.31%.

Take `CNC(=O)c1ncccc1Nc1nc(Nc2cc3c(cc2OC)CCCN3C(=O)CN(C)C)nc2[nH]ccc12`: the inhibition in [1] stood at 1.11%; in assay [2], 1.38%; in assay [3], 2.81%; in assay [4], 2.14%; in [5], 2.74%; in assay [6], 1.71%. Besides, the inhibition is 14.5% in assay [7]; 56.7% in [8]; 16.9% in assay [9]; 50.4% in assay [10]; -0.11% in assay [11]; 2.88% in assay [12]. In addition, the inhibition in assay [13] is 1.2%; in [14] it was 2.41%; in assay [15] it was 3.81%; in assay [16], 3.98%; in assay [17], 2.93%; in assay [18], 5.8%. Besides, the inhibition was 2.79% in assay [19] and 3.62% in [20].

As for `COc1cccc(Nc2nccc(-c3cnn4ncccc34)n2)c1`, the inhibition in assay [1] was 1.34%; in assay [2] it was 0.43%; in assay [3], 1.17%; in [4], 0.61%; in assay [5] it was 1.46%; in assay [6], -0.03%. Also, the inhibition is 4.14% in assay [7]; 0.06% in assay [8]; 1.07% in [9]; -2.16% in assay [10]; 0.93% in assay [11]; -0.24% in [12]. Besides, the inhibition in assay [13] is -1.65%; in assay [14], -1.51%; in [15] it was 1.02%; in assay [16] it was 4.32%; in [17], 1.62%; in assay [18] it was 10.5%. In addition, the inhibition in [19] came out at 2.02%; in assay [20], 3.93%.

Consider `COc1cc2c(cc1Nc1nc(Nc3cccc(F)c3C(N)=O)c3cc[nH]c3n1)N(C(=O)CN1CCN(C(C)C)CC1)CC2`, for which the inhibition was 0.64% in [1]; 1.39% in [2]; 1.31% in assay [3]; 3.18% in assay [4]; 1.35% in assay [5]; 3.89% in assay [6]. Further, the inhibition in assay [7] was 7.5%; in assay [8], 26.5%; in assay [9], 6.57%; in [10], 18.7%; in assay [11], 6.36%; in assay [12], 5.12%. Further, the inhibition in [13] turned out to be 0.17%; in assay [14], 2.33%; in assay [15], 1.4%; in [16], 3.93%; in [17], 1.44%; in assay [18] it was 3.9%. In addition, the inhibition is 2.23% in assay [19] and 2.83% in assay [20].

For the compound `Nc1ncnc2occ(-c3ccc(NC(=O)Nc4cc(C(F)(F)F)ccc4F)cc3)c12`, the inhibition in assay [1] is 0.73% and -2.6%; in assay [2], 0.58% and -1.87%; in assay [3], 1.35% and -1.97%; in assay [4] it was 0.45% and -2.44%; in [5], 1.41% and -1.65%; in assay [6], 1.58% and 0.37%. Also, the inhibition in [7] was 0.64% and -1.58%; in assay [8], -4.06% and -1.29%; in assay [9], 0.46% and 3.18%; in assay [10] it was -5.44% and -7.01%; in assay [11] it was 0.43%; in [12], -0.27% and 0.62%. The inhibition is 0.53% and -0.08% in assay [13]; 0.77% and -0.99% in [14]; 5.58% and -0.86% in assay [15]; 23.9% and 10.9% in [16]; 3.23% and -1.15% in assay [17]; 19.7% and 6.99% in assay [18]. Moreover, the inhibition was 28.2% and 17.1% in assay [19]; 77.4% and 70.2% in assay [20].

With `O=C1Nc2ccccc2/C1=C1\CCc2cc(O)ccc21`, the inhibition in assay [1] is 1.29%; in [2], 1.37%; in [3], 1.86%; in [4] it was 4.03%; in [5] it was 3.35%; in assay [6] it was 1.29%. Besides, the inhibition in assay [7] amounted to 2.32%; in assay [8] it was 15%; in assay [9], 3.45%; in assay [10], 11.4%; in [11], 0.14%; in assay [12], 0.38%. Besides, the inhibition in assay [13] was 1.68%; in assay [14], 1.65%; in assay [15], 1.96%; in assay [16] it was 10.1%; in [17], 16.3%; in assay [18], 56.7%. Further, the inhibition came out at 2.81% in assay [19] and 11.6% in [20].

For `NS(=O)(=O)c1ccc(N/N=C2\C(=O)Nc3ccc(C(=O)NCc4ccncc4)cc32)cc1`, the inhibition in assay [1] came out at 1.33%; in [2], 1.28%; in assay [3], 2.42%; in [4], 1.92%; in assay [5], 1.54%; in assay [6], 1.99%. Also, the inhibition turned out to be 5.6% in [7]; 21.9% in assay [8]; 2.04% in assay [9]; 6.72% in assay [10]; 0.07% in [11]; 3.72% in assay [12]. Moreover, the inhibition was -0.38% in assay [13]; 2.29% in [14]; 5.11% in assay [15]; 9.08% in [16]; 3.9% in [17]; 14.5% in assay [18]. For the same compound, the inhibition was determined as 1.29% in assay [19] and 6.6% in assay [20].
